NPSR antag: blocks cAMP signaling of the human neuropeptide S receptor | CHO-NPSR cells, cAMP TR-FRET, antagonist mode | Potency, µM (top dose mostly 38.3 µM), without a hit: at the highest dose activity change, negative = inhibition, actives largely listed as inhibitors | 1% of 220,000 active; also: nearly all actives have a fitted effect of over 50% in size
HPGD inh: inhibitors of human 15-hydroxyprostaglandin dehydrogenase (HPGD); P15428; purified HPGD, NADH fluorescence kinetic, PGE2 substrate; Potency, µM, without a hit: top-dose activity change, negative = inhibition, usual class: inhibitors; 4.3% of 150,000 active; AID 894; active = well fitted inhibition curve with a large enough effect, not every such curve was filed as active; inconclusive = small, poorly fitted or top-dose-only effect, or another doubt; inactive = no such curve, though single readings can be large or run the other way
Target sequence (P15428 whole entry, looked up): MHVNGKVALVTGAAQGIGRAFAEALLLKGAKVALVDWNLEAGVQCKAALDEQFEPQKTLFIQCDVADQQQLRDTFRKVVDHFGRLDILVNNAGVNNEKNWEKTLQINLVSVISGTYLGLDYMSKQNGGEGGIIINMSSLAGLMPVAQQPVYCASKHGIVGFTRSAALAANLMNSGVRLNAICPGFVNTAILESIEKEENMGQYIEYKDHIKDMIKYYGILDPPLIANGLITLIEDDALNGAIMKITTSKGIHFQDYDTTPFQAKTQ
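NADH formation kinetics: reaction with 30 uM PGE2 and 1 mM NAD+ (final), 20 nM enzyme, Tris-HCl pH 8 with Tween 20, after 15 min compound preincubation at room temperature. Fluorescence change, last versus first of five reads.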
Tau fibril ThT: blocks human tau fibril formation measured by thioflavin T. AID 1460. recombinant tau K18 P301L, heparin-induced fibrillization, ThT fluorescence. 2.1% of 270,000 active. P10636. Potency, µM (doses to about 57.4 µM), for the others: at the top dose activity, negative = inhibition, most hits filed as inhibitors; also: nearly all actives have a fitted effect of over 55% in size
Target sequence (P10636 561-689 P618L limits assumed): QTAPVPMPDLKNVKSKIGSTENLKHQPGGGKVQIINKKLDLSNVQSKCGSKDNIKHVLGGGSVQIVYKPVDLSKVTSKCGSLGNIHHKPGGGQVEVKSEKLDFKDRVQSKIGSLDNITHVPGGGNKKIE
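Tau K18 P301L fragment (15 uM unlabeled plus 0.24 uM Alexa 594-labeled) in 100 mM sodium acetate pH 7 with compound, fibrillization induced by 20 uM heparin for 6 hr at 37 C. Thioflavin T (30 uM) added, fluorescence read after 1 hr (ex 450, em 510 nm).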
Tau FP inhib: blocks human tau fibril formation measured by polarization; P10636; Potency, µM (top dose mostly 57.7 µM), for inactives: at the top dose activity, negative = inhibition, actives largely listed as inhibitors; 0.39% of 280,000 active; K18 P301L tau heparin fibrillization, Alexa594 FP, 6 h; also: nearly all actives have a fitted effect of over 55% in size
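Steps: dispense K18 P301L tau (15 uM plus 0.24 uM Alexa 594 tracer, final) in pH 7 sodium acetate; add compound; add heparin (20 uM final); incubate 6 hr, 37 C; add ThT (30 uM final); after 1 hr ambient, read FP.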
ALDH1A1 block: blocks purified human ALDH1A1 activity. P00352. Purified ALDH1A1, NADH fluorescence, propionaldehyde substrate. Potency, µM (doses to about 75.3 µM), for the others: at the top dose activity, negative = inhibition, hits mostly inhibitors. 7.3% of 220,000 active; active = well fitted inhibition curve with a large enough effect, not every such curve was filed as active; inconclusive = small, poorly fitted or top-dose-only effect, or another doubt; inactive = no such curve, though single readings can be large or run the other way;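 also: plate controls were no enzyme wells and a reference inhibitor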
Tau fluor counter: counter-screen for tau fibril formation inhibitors; tau K18 P301L Alexa594 fluorescence, heparin fibrillization; Potency, µM (highest dose often 57.7 µM), inactives show top-dose activity change, negative = decrease; 0.93% of 280,000 active; AID 1463; also: nearly all actives have a fitted effect of over 55% in size
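Human tau K18 P301L (15 uM unlabeled, 0.24 uM Alexa 594-labeled) in 100 mM sodium acetate pH 7 with 20 uM heparin, 6 hr at 37 C. ThT 30 uM added, 1 hr ambient; Alexa 594 FP and total fluorescence read at 555/632 nm.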
* hit, by the source's call; [ ] = another dose, or the depositor's remark. The list is not random: actives were taken first. Their share in the collection is about 9.5%. Unless noted, calls follow the shape of the dose curve; as a rule, active = well fitted curve in the direction sought with a large enough effect; inconclusive = small, poorly fitted or top-dose-only effect, or another doubt; inactive = no such curve, though single readings can be large; an effect the other way counts as inactive or inconclusive. Unless noted, % is scaled to controls: 0 for no effect and ±100 for the full control effect; potency is read from the fitted curve at half-maximal effect.

`CC(C)(C)c1ccc(S(=O)(=O)Nc2cccc(C3OCCCO3)c2)cc1` gave NPSR antag 7.1%, HPGD inh -5.3%, Tau fibril ThT 4.3%, Tau FP inhib 9.6%, ALDH1A1 block 25.1µM* and Tau fluor counter -9.4%.
Screening COCCN1C(=O)N[C@@H](c2cccc(C(F)(F)F)c2)C(C(C)=O)=C1C returned HPGD inh -13.8%, Tau fibril ThT -14.2%, Tau FP inhib inconclusive, ALDH1A1 block -7.3% and Tau fluor counter -23.5%.
`Cc1ccccc1-c1ccc(=O)n(CC(=O)Nc2ccc(N3CCOCC3)cc2)n1` gave NPSR antag inconclusive, HPGD inh -5.3%, Tau fibril ThT -5.4%, Tau FP inhib 4.2%, ALDH1A1 block -0.9% and Tau fluor counter -10.1%.
`COc1ccc(-c2cnc(N)nc2-c2ccc(OCc3ccccc3)cc2O)cc1` gave NPSR antag inconclusive, Tau fibril ThT -11.0%, Tau FP inhib inconclusive, ALDH1A1 block -9.3% and Tau fluor counter inconclusive.
Screening CCOc1cc(CNc2ncc(-c3ccc(OC)cc3)n2C)ccc1O returned NPSR antag -18.5%[46.1 µM], HPGD inh -6.6%, Tau fibril ThT -22.5%, Tau FP inhib 3.0%, ALDH1A1 block 14.1µM* and Tau fluor counter -18.9%.
Screening COc1cc(-c2cc(=O)c3ccccc3o2)ccc1O returned NPSR antag 1.1%, HPGD inh 35.5µM*, Tau fibril ThT inconclusive, Tau FP inhib 7.4%, ALDH1A1 block -4.0% and Tau fluor counter -20.7%.
Screening Cc1ccccc1-c1cc2c(nn1)-c1ccccc1C2=O returned NPSR antag 21.7%[46.1 µM], HPGD inh inconclusive, Tau fibril ThT inconclusive, Tau FP inhib 1.7%, ALDH1A1 block 25.1µM* and Tau fluor counter inconclusive.
NC1=NC(=O)/C(=C/c2ccccc2OS(=O)(=O)c2ccc3ccccc3c2)S1 was read as NPSR antag 9.4%, HPGD inh -18.6%, Tau fibril ThT -1.3%, Tau FP inhib -8.6%, ALDH1A1 block 10.2% and Tau fluor counter -5.4%.
`O=C(c1cnccn1)N1CCC2(CC1)CN(Cc1nccs1)C2` gave HPGD inh -8.5% and ALDH1A1 block 5.5%.
For O=C(NCC1CCN(S(=O)(=O)c2ccccc2)CC1)Nc1ccccc1 the results were NPSR antag 32.8%, Tau fibril ThT 4.9%, Tau FP inhib 0.0%, ALDH1A1 block 28.2µM* and Tau fluor counter -7.2%.
Cc1ccccc1Nc1c(-c2ccccc2O)nc2sccn12 was read as Tau fibril ThT -12.5%, Tau FP inhib inconclusive and Tau fluor counter 12.6µM*[quencher].
Screening Cc1c(C(=O)N2CCOCC2)oc2c1C(=O)CC(C)(C)C2 returned NPSR antag -8.2%[46.1 µM], HPGD inh -8.0%, Tau fibril ThT -5.2%, Tau FP inhib 4.2%, ALDH1A1 block -11.9% and Tau fluor counter 2.5%.
COc1ccc(CNC(=O)C(C#N)c2nc3ccccc3nc2N2CCN(C)CC2)cc1 (stereo unspecified) was read as NPSR antag -18.5%[46.1 µM], HPGD inh -6.9%, Tau fibril ThT 15.8µM*, Tau FP inhib -1.2%, ALDH1A1 block -2.9% and Tau fluor counter -29.6%.
Cc1cc(C(=O)N/N=C/C=C/c2ccccc2[N+](=O)[O-])c(C)o1 was read as NPSR antag -15.4%, Tau fibril ThT inconclusive, Tau FP inhib 7.4%, ALDH1A1 block 5.62µM* and Tau fluor counter -8.9%.
`CCN1CC2=C(OC(N)=C(C#N)C2c2cccs2)/C(=C\c2cccs2)C1` (stereo unspecified) gave NPSR antag inconclusive, HPGD inh -12.6%, Tau fibril ThT 14.1µM*, Tau FP inhib -13.0%, ALDH1A1 block inconclusive and Tau fluor counter inconclusive.
`COc1cccc(NC(=O)Nc2cc(NC(=O)Nc3cccc(OC)c3)c(C)nc2C)c1` gave NPSR antag 2.9%, HPGD inh -1.5%, Tau fibril ThT 9.1%, Tau FP inhib 22.4µM*, ALDH1A1 block 8.7% and Tau fluor counter 11.2µM*[quencher].
Screening COC(=O)c1sccc1NC(=O)c1csc(C)c1 returned NPSR antag -1.7%[46.1 µM], HPGD inh -13.8%, Tau fibril ThT -15.7%, Tau FP inhib -3.7%, ALDH1A1 block -12.2% and Tau fluor counter -9.6%.
For O=C(CSc1nnc(Cc2cccs2)n1-c1ccccc1)Nc1ccc2c(c1)OCCO2 the results were NPSR antag -29.1%[46.1 µM], HPGD inh -10.0%, Tau fibril ThT -12.3%, Tau FP inhib -4.8%, ALDH1A1 block 7.94µM* and Tau fluor counter -23.7%.
`O=C(Cc1ccc(Cl)cc1)NC1CC1` gave NPSR antag 7.6%, Tau fibril ThT 0.3%, Tau FP inhib 3.7%, ALDH1A1 block 8.1% and Tau fluor counter 6.3%.
Screening COc1ccc(-c2nc(C)sc2C)cc1 returned NPSR antag 6.4%, HPGD inh 28.2µM*, Tau fibril ThT 0.0%, Tau FP inhib 1.3%, ALDH1A1 block inconclusive and Tau fluor counter 5.3%.
CCOC(=O)c1c(C)[nH]c(C(=O)CSc2ccc(Cl)cc2)c1C was read as NPSR antag -4.2%[46.1 µM], HPGD inh -4.8%, Tau fibril ThT -17.9%, Tau FP inhib -17.1%, ALDH1A1 block 9.2% and Tau fluor counter -23.2%.
Screening O=C(NCCO)c1cccc2c1C(=O)c1ccccc1-2 returned NPSR antag -3.7%, HPGD inh -10.2%, Tau fibril ThT -10.7%, Tau FP inhib -0.3%, ALDH1A1 block 20µM* and Tau fluor counter -13.1%.
`Cc1ccc(C)c(S(=O)(=O)c2cnc(SCC(=O)Nc3ccc(F)cc3F)[nH]c2=O)c1` gave Tau fibril ThT -9.5%, Tau FP inhib -11.6% and Tau fluor counter -13.2%.
Screening CCN(CC)S(=O)(=O)c1ccc(N2CCOCC2)c(NC(=O)c2ccc3ccccc3c2)c1 returned NPSR antag -27.8%, HPGD inh inconclusive, Tau fibril ThT -2.7%, Tau FP inhib -14.3%, ALDH1A1 block inconclusive and Tau fluor counter -21.7%.
CC(C)n1cnc2c(N(C)c3ccccc3)nc(N(CCN(C)C)Cc3ccccc3)nc21 was read as NPSR antag 10µM*, Tau fibril ThT inconclusive, Tau FP inhib 3.2% and Tau fluor counter -4.7%.
